Where “and” joins values, the source holds several entries; their conditions need not be identical. Equal entries are not always repeated. Compounds without any hit were thinned out: in the full panel of roughly 83,000, 20% have a hit.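 48-hour exposure, single concentration, 96-well plates; percent growth endpoint where 0 means no net growth. Active: below 10.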 A number with no mark means an inactive call. Calls of active or inactive are those of the source.

Among the data in PubChem BioAssay (NCI) are growth values, retold here.

The test system of the test is MDA-MB-468 breast. In words: NCI-60 one-dose screen, 48 h (100 = growth as untreated, 0 = no growth, -100 = all killed). The settings on record: 10 µM unless noted.
In the case of `O=S(=O)(NCCNc1nccc(-c2c(-c3ccc(F)c(O)c3)nc3sccn23)n1)c1ccccc1`, the growth was 83.2%.

Take `O=C(CCl)Nc1cc(O)c2c(c1)C(=O)c1cccc(O)c1C2=O`: the growth was -55.1% (active). The figure for `CC(C)(C)NC(C1=CC(C)(C)c2ccccc2C1=O)c1ccccc1` (configuration not stated) is -100% (active); for `CCCc1nc(C(C)(C)O)c(C(=O)O)n1Cc1ccc(-c2ccccc2-c2nn[nH]n2)cc1` it is 112%; for `CC1=C[C@H]2c3c(c(O)c(O)c4oc5cc(O)cc(O)c5c(=O)c34)[C@H](c3cc(O)c(O)c4oc5cc(O)cc(O)c5c(=O)c34)[C@H]2C(C)(C)C1` it is 3.99% (active) and -26.3% (active). On to `C=C(C)[C@@H]1CC[C@]2(C(=O)OC)CC[C@]3(C)[C@H](CC[C@@H]4[C@@](C)(CCc5nn[nH]n5)[C@H](C(=C)C)CC[C@]43C)[C@@H]12`, for which the growth was -7.51% [100 µM] (active). The figure for `CCN1CCCC1CNC(=O)c1ncc(-c2ccc(C(F)(F)F)cc2)c(NC2CCCCCC2)n1` (configuration not stated) is 80.8%; for `Cc1ccc(NC(=O)c2cc(/C=C/C(=O)NO)cc(C(F)(F)F)c2)cc1Nc1nccc(-c2cccnc2)n1` it is -24.4% (active); for `CCCC1CCC(=C2C(=O)CCC2=O)O1` (configuration not stated) it is 88.7%. The figure for `N#Cc1c(-c2ccc(Cl)cc2)nc(NCCO)[nH]c1=O` is 119%. The figure for `COc1ccc(/C=C(\C#N)n2nnc3cc(F)c(F)cc32)c(OC)c1OC` is 35.3%; for `COc1cc2nc(SCc3cc(OC)c(OC)c(OC)c3)n(-c3ccccc3OC)c(=O)c2cc1OC` it is 97.9%.
